# Screens: PubChem BioAssay, Buhrlage Lab, Dana-Farber Cancer Institute and Novartis Institutes for BioMedical Research (Cambridge, Mass)
# USP17 block – inhibitors of human USP17 deubiquitinase; A8MUK1; inhibition, % at 50 µM; actives 6.5% (n = 47,000); purified USP17, Ub-rhodamine cleavage fluorescence, 3 h
# USP28 inh – inhibitors of human USP28 deubiquitinase. inhibition, % at 25 µM. purified USP28, Ub-rhodamine cleavage fluorescence, 30 min. actives 3% (n = 47,000). AID 1645857
# USP30 block – blocks human USP30 ubiquitin-rhodamine cleavage; actives 5.3% (n = 47,000); AID 1645860; Q70CQ3; purified USP30, Ub-rhodamine cleavage fluorescence; inhibition, % at 25 µM
# Target sequence (Q70CQ3 whole entry, looked up): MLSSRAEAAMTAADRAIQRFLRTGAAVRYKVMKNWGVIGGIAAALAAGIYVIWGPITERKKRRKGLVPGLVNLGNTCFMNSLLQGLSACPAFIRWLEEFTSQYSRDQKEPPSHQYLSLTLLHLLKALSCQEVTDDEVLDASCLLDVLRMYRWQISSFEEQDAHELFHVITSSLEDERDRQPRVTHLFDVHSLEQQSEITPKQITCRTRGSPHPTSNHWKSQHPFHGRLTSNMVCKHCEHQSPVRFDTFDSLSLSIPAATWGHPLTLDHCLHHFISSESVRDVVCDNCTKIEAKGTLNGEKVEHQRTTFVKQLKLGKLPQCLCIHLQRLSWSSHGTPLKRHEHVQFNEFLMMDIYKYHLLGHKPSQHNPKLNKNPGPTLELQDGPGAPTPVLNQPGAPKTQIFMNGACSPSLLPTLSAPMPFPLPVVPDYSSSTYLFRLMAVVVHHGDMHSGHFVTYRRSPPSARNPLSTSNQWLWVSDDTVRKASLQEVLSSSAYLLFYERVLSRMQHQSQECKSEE
# * marks the source's active call; other numbers are inactive results; i = inactive; nt = no result shown. Only some compounds are listed: those with a hit (about 11% of all), similar ones and a draw of the others. Rule as the data show it: active = inhibition above about 30%; inactive = the rest.
SMILES,USP17 block,USP28 inh,USP30 block
COc1cc(C)ccc1OCC(=O)Nc1cc(Cl)ccc1N1CCCC1,12.1,nt,nt
N#Cc1cccc(S(=O)(=O)c2c[nH]c3cc(Cl)ccc3c2=O)c1,46.1*,1.4,-13.0
COC(=O)c1ccccc1NC(=O)Cn1cc(S(=O)(=O)N2CCC(C)CC2)c2ccccc2c1=O,-3.4,-6.2,-32.6
COCC(=O)N1CCCCCC1C1CCN(c2ccc(C#N)cn2)CC1 (centres undefined),0.3,16.2,29.1
N#Cc1ccccc1NC(=O)c1cc2c(s1)-c1ccccc1S(=O)(=O)C2,72.3*,87.6*,82.9*
Cc1nc2sc3c(NCCCN4CCOCC4)ncnc3c2c2c1COC(C)(C)C2,-6.4,4.0,-1.3
O=C(NC1CCN(C(=O)C2CC2)C1)c1ccc(F)cc1 (centres undefined),9.0,5.8,19.3
CCOC(=O)Cn1c(=O)c(C(=O)NC(=O)OCC)cn(Cc2cccs2)c1=O,21.9,0.6,30.7*
Cn1c(NCc2ccc3c(c2)OCO3)nc(=O)n(-c2ccccc2)c1=O,9.3,11.6,16.0
O=C(NCc1ccc(F)cc1)C1CCN(c2cnc(N3CCCCC3)nc2)CC1,5.0,69.2*,-10.0
COc1ccc(NC(=O)COc2ccc(C(=O)c3ccc(F)cc3)cc2)c(OC)c1,9.6,-0.6,9.3
Cc1ccc(N2CC(C(=O)Nc3cccc(-c4noc(C)n4)c3)CC2=O)cc1 (centres undefined),11.0,-2.2,5.1
O=C(CCCc1nc(-c2ccc(Cl)cc2)no1)Nc1ccncc1,-20.3,16.2,6.6
CCOc1ccc(CNC(=O)C(C)c2c(C)n[nH]c2C)cc1 (centres undefined),20.0,16.4,29.2
O=C1COc2ccc(C(=O)COC(=O)c3ccccc3O)cc2N1,36.1*,-9.5,-33.9
O=C(Nc1ccc(N2CCN(c3ccccc3)C2=O)nc1)C1CCOC1 (centres undefined),26.4,10.4,34.9*
Cc1noc(-c2ccc(N3CCCC(C(=O)NCc4ccc(F)cc4)C3)nc2)n1 (centres undefined),57.9*,16.4,28.0
COC(=O)C1=CC(=O)C=C(OC)C12Oc1cc(C)cc(O)c1C2=O (centres undefined),20.5,8.8,5.0
Cc1[nH]c2ccccc2c1CCC(=O)NC1CCCCC1,-55.8,-43.6,-154.3
Cc1ccc(Nc2nc(-c3ccncc3)nc3ccccc23)cc1,-1.5,-1.1,-9.9
CCOc1cc2c(cc1OCC)C(c1c(OC)ccc3ccccc13)NCC2 (centres undefined),0.1,7.7,38.2*
Cc1nn2c(CNS(=O)(=O)c3cccc(F)c3)c(C)nc2s1,-11.1,-14.5,-19.4
COc1ccc(NC(=O)COc2cc(CSc3ccccc3)ncc2OC)cc1,61.2*,16.8,43.3*
Cc1ccc(-c2nnc3ccc(SCC(=O)N4CCCc5ccccc54)nn23)cc1,-4.3,18.0,30.4*
CC(C)CCCCCCCCCCCC(=O)O,43.0*,13.6,46.9*
SMILES,USP17 block,USP28 inh,USP30 block
CC(C)c1cc(C(=O)Nc2ccc(F)cc2)nn1C1CCS(=O)(=O)C1 (centres undefined),4.9,3.2,-8.6
Cc1ccc(-c2c[n+](CC(=O)Nc3cccc4ccccc34)c3n2CCC3)cc1,6.8,17.9,34.0*
O=C(NC1CCCCC1)C1CC(=O)N(c2cccc(-c3noc(-c4cccs4)n3)c2)C1 (centres undefined),38.8*,nt,nt
O=C(NCc1ccccc1)C1CCN(c2cnc(N3CCCCCC3)nc2)CC1,-26.8,-8.0,-115.3
Cc1cncc(C2CCCN(C(=O)CCc3nc4ccccc4[nH]3)C2)n1 (centres undefined),-11.3,2.1,-5.5
COc1ccc2nc(C(=O)NCc3ccccc3)cn2n1,-10.6,-15.1,-13.0
COc1ccc(OC)c(NC(=O)c2ccc(-n3nnnc3SC)cc2)c1,80.0*,16.4,17.4
Cc1cn[nH]c1C1CCCCN1C(=O)c1noc2c1CCCC2 (centres undefined),17.8,9.3,28.5
Cc1ccc(OCC(=O)NCC(c2ccc3c(c2)CCCN3C)N2CCOCC2)cc1 (centres undefined),-61.7,-62.3,-234.5
Cc1sc2nc(SCC(=O)Nc3ccccc3O)n(Cc3ccco3)c(=O)c2c1C,13.3,11.9,14.8
COc1ccc(Cl)cc1NC(=O)c1cc(-c2ccccn2)n[nH]1,61.3*,-10.6,-34.1
COCC(C)n1c(C)cc(C(=O)CSc2nncn2-c2ccccc2OC)c1C (centres undefined),-9.2,-18.4,-19.1
COC(C)C(NC(=O)[C@@H]1CCCN1C)[C@H]1O[C@H](SCCOC(=O)c2ccccc2O)[C@H](O)[C@@H](O)[C@H]1O (some centres undefined),-0.3,-0.9,21.4
CC(=O)c1ccc(NC(=O)COC(=O)c2c[nH]c3ccccc23)cc1,33.8*,nt,nt
COc1ccc(C(=O)NCc2noc(C3CCCCC3)n2)cc1C#N,-14.3,42.4*,-3.5
Cc1nc(N2CCCCC2)ncc1-c1cc(=O)[nH]c(N2CCN(c3ccccc3)CC2)n1,8.0,8.4,20.6
O=S(=O)(c1ccc2c(c1)CCN2S(=O)(=O)c1ccc(F)cc1)N1CCOCC1,3.1,0.2,15.8
Cc1ccc(NC(=O)CC2C(=O)N(C3CCCC3)c3nc4ccccc4n32)cc1 (centres undefined),19.9,3.8,26.3
Cc1ccccc1C1CCCN1C(=O)c1cnn2cc(Br)cnc12 (centres undefined),-1.7,5.9,-17.3
COc1cccc(C(=O)N2CCCC(c3nnc4ccccn34)C2)c1 (centres undefined),14.9,12.5,18.2
O=C(O)c1ccc(Cl)c(NC(=O)C(Sc2cccc(NC(=O)c3cccc(Cl)c3)c2)c2ccccc2)c1 (centres undefined),15.0,4.0,-40.0
CCCCCCCC/C(C)=C/Cc1oc(OC)c(C)c(=O)c1C,15.7,6.9,21.1
Cc1cc2c(cn1)C(=O)c1c(O)cc(O)cc1C2=O,11.3,33.5*,-215.5
NC(=O)[C@@H]1CN2CCN(C(=O)Nc3ccccc3)C[C@@H]2[C@H]1c1ccccc1,4.8,0.4,2.9
COc1ccc(Cn2nnnc2CN2CCN(c3nc4ccccc4s3)CC2)cc1,-4.0,6.9,20.2
SMILES,USP17 block,USP28 inh,USP30 block
O=C(Nc1ccc(F)cc1)C(c1ccc(F)cc1)N(Cc1ccc(F)cc1)C(=O)c1cnccn1 (centres undefined),10.9,1.0,12.0
O=C(Cn1c(=O)c2ccccc2n(CC(=O)Nc2ccc(Br)cc2)c1=O)NCc1ccco1,31.1*,15.2,21.1
O=C1Oc2nc3ccccc3cc2CN1Cc1ccco1,52.4*,16.2,17.1
CC(C)(C)CC(=O)N1CCc2cc(-c3csc(NC(=O)CN4CCCC4)n3)ccc21,20.1,-19.9,-45.1
COc1ccc(C(=O)N(c2ccc(F)cc2)c2nc3ccccc3s2)cc1OC,4.4,3.9,48.4*
CC(=O)Nc1ccc(-n2cnc(C(=O)N3CCCCCC3)c2)nc1,-5.8,-2.0,-0.6
C[C@H]1CCCC(=O)CCCCCc2cc(OCc3ccccc3)cc(O)c2C(=O)O1,20.9,4.1,31.8*
O=C(CSc1nc2ccccc2o1)N1CCCc2ccccc21,11.3,20.6,16.7
COc1ccc(-c2nc(CC(=O)N[C@H](CO)c3ccccc3)cs2)cc1,-10.0,nt,nt
O=C(NCC(=O)N1CCN(c2ccccc2)CC1)c1ccccc1,-32.8,-31.0,-84.4
Cc1cccc(N2CCN(C(=O)CCc3nnc(C(=O)Nc4ccccc4)s3)CC2C)c1 (centres undefined),-0.5,2.3,15.4
